Read-out in assay [1]: Vascular endothelial growth factor receptor 2 (Homo sapiens) (UniProt P35968)
Kind of assay: BSK_4H_VEGFRII: BioMAP Diversity Plus: 4H Assay for Vascular endothelial growth factor receptor 2 (VEGFR2) Biomarker Activity (AID 2283031).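 On AC50: cell-surface VEGFR2 protein level quantified by ELISA.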 Conditions: primary human endothelial cells (HUVEC); actives raise or lower the signal. An outline of the steps:
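HUVEC (human primary), 4H system; 24 h post-dose; VEGFRII by ELISA; bidirectional curve fit vs DMSO baseline; gain or loss of signal scored.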

Read-out in assay [2]: Human Leukocyte Antigen - DR isotype (HLADR), HLA-DRA (gene 3122)
As to the kind of experiment: BSK_BE3C_HLADR: BioMAP Diversity Plus: BE3C Assay for Human Leukocyte Antigen - DR isotype (HLADR) Biomarker Activity (AID 2283032). Conditions: primary human bronchial epithelial cells; actives raise or lower the signal. An outline of the steps: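 Chemicals are dosed onto BE3C bronchial epithelial cultures of human origin and left 24 h. HLA-DR is then measured by ELISA, and the endpoint is fitted in both directions using DMSO as the activity baseline.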

Read-out in assay [3]: Vascular cell adhesion molecule 1 (VCAM1), VCAM1 (gene 7412)
Kind of assay: BSK_4H_VCAM1: BioMAP Diversity Plus: 4H Assay for Vascular cell adhesion molecule 1 (VCAM1) Biomarker Activity (AID 2283033).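 On outcome: cell-surface VCAM-1 protein measured by ELISA.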 The conditions noted are these: primary human endothelial cells (HUVEC); actives raise or lower the signal. An outline of the steps: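 Chemicals are added to primary human umbilical vein endothelial cells. After 24 h, VCAM-1 levels are measured by ELISA. Values come from bidirectional fitting referenced to DMSO.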

Read-out in assay [4]: Interferon-gamma inducible Protein 10 (IP10), CXCL10 (gene 3627)
Kind of assay: BSK_BE3C_IP10: BioMAP Diversity Plus: BE3C Assay for Interferon-gamma inducible Protein 10 (IP10) Biomarker Activity (AID 2283034). The conditions noted are these: primary human bronchial epithelial cells; actives raise or lower the signal. An outline of the steps:
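IP-10 quantified by ELISA serves as the endpoint. Cells: primary human bronchial epithelium, read 24 h after compound addition. Activity is derived by bidirectional fitting with DMSO as negative control.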

Read-out in assay [5]: Monokine induced gamma interferon (MIG), CXCL9 (gene 4283)
As to the kind of experiment: BSK_BE3C_MIG: BioMAP Diversity Plus: BE3C Assay for Monokine induced gamma interferon (MIG) Biomarker Activity (AID 2283035). The conditions noted are these: primary human bronchial epithelial cells; actives raise or lower the signal. The method, boiled down: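 Dose cells (human primary bronchial epithelial), incubate 24 h, quantify MIG by ELISA, then fit concentration–response in both directions relative to DMSO control.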

Read-out in assay [6]: Transforming growth factor beta 1 (TGFb1), TGFB1 (gene 7040)
As to the kind of experiment: BSK_BE3C_TGFb1: BioMAP Diversity Plus: BE3C Assay for Transforming growth factor beta 1 (TGFb1) Biomarker Activity (AID 2283036;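 on outcome: TGF-b1 protein level measured by ELISA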). Conditions: primary human bronchial epithelial cells; actives raise or lower the signal. The method, boiled down: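 Bronchial epithelial primary cells are treated with test chemical, then TGF-b1 is quantified by ELISA after 24 hours. Values derive from bidirectional fitting against DMSO, with cytotoxicity checked by SRB staining in parallel cultures.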

Read-out in assay [7]: Plasminogen activator inhibitor-1 (PAI1), SERPINE1 (gene 5054)
As to the kind of experiment: BSK_BE3C_PAI1: BioMAP Diversity Plus: BE3C Assay for Plasminogen activator inhibitor-1 (PAI1) Biomarker Activity (AID 2283037). Conditions: primary human bronchial epithelial cells; actives raise or lower the signal. An outline of the steps: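 Values derive from bidirectional fitting against DMSO baseline of PAI-1 levels, measured by ELISA in human bronchial epithelial cells 24 h after compound addition.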

Read-out in assay [8]: urokinase plasminogen activator (uPA), PLAU (gene 5328)
Kind of assay: BSK_BE3C_uPA: BioMAP Diversity Plus: BE3C Assay for urokinase plasminogen activator (uPA) Biomarker Activity (AID 2283038).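 On outcome: uPA protein level quantified by ELISA in cell cultures; uPA read one day after compound addition.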 The conditions noted are these: primary human bronchial epithelial cells; actives raise or lower the signal. An outline of the steps: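 ELISA read-out of uPA in human lung primary bronchial epithelial cultures, 24 h post-dosing. Gain or loss of signal fitted bidirectionally relative to DMSO baseline; cytotoxicity checked in parallel cultures via SRB total protein stain.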

Read-out in assay [9]: Urokinase-type plasminogen activator receptor (uPAR), PLAUR (gene 5329)
Kind of assay: BSK_BE3C_uPAR: BioMAP Diversity Plus: BE3C Assay for Urokinase-type plasminogen activator receptor (uPAR) Biomarker Activity (AID 2283039).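 On outcome: uPAR protein level measured by ELISA on the cells; cells exposed to compound for one day before measurement.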 The conditions noted are these: primary human bronchial epithelial cells; actives raise or lower the signal. The method, boiled down:
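Steps: dose human primary bronchial epithelial cells, incubate 24 h, measure uPAR by ELISA, then fit gain- or loss-of-signal response bidirectionally relative to DMSO.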

Read-out in assay [10]: Interleukin-6 (IL6), IL6 (gene 3569)
Kind of assay: BSK_CASM3C_IL6: BioMAP Diversity Plus: CASM3C Assay for Interleukin-6 (IL6) Biomarker Activity for (AID 2283040). Conditions: primary human coronary artery smooth muscle cells; actives raise or lower the signal.

“And” between values parts separate entries of the source, which are not always exact repeats. Identical values can stand only once. A structure can be active in one record and inactive in another. The source made the active and inactive calls. How the source made its calls: active means hit-call score of the fitted dose curve at least 0.9, where 1 is the maximum; inactive means score below 0.9.

Consider 16 compounds from PubChem BioAssay (EPA / NIEHS).

As a reminder, the AC50 is the concentration at which the activity in the assay is half-maximal.

In the case of `C[C@]12CCC(=O)C=C1CC[C@@H]1[C@@H]2CC[C@@]2(C)[C@H]1CC[C@]2(C)O`, the result in assay [1], in [2], in assay [3], in [4], in assay [5] and in assay [6] was inactive. In addition, the result in assay [7], in [8], in [9] and in [10] was inactive.
With `CCOP(=S)(OCC)SCSC(C)(C)C`, the outcome in assay [1], in [2], in assay [3], in assay [4], in [5] and in assay [6] was inactive. In addition, the outcome in assay [7], in assay [8], in assay [9] and in [10] was inactive.
Regarding `CC(C)(O)C(=O)Nc1ccc([N+](=O)[O-])c(C(F)(F)F)c1`, the result in assay [1], in assay [2], in assay [3], in [5], in assay [6] and in assay [7] was inactive. Besides, the result in [8] and in assay [9] was inactive. Besides, the AC50 in assay [4] was 24.6 µM (active); in [10] it was 29.1 µM (active).
As to `Oc1c(Cl)c(Cl)c(Cl)c(Cl)c1Cl`, the AC50 in assay [1] is 11.6 µM (active); in [2], 8.2 µM (active) and 20.6 µM (active); in assay [3], 10.2 µM (active) and 21.5 µM (active); in [4] it was 5.02 µM (active) and 5.67 µM (active); in assay [5], 11.8 µM (active) and 30.3 µM (active); in assay [6], 9.53 µM (active). Besides, the AC50 was 1.18 µM (active) and 10.5 µM (active) in assay [7]; 4.12 µM (active) and 14.7 µM (active) in [8]; 7.14 µM (active) and 24.6 µM (active) in assay [9]. For the same compound, the outcome in assay [1], in [6] and in assay [10] was inactive.
For the compound `Cc1cc2c3c(c1)C(c1ccccc1)=N[C@@H](NC(=O)c1ccncc1)C(=O)N3CC2`, the result in assay [1], in assay [2], in assay [3], in assay [4], in assay [5] and in assay [6] was inactive. Moreover, the outcome in [7], in assay [8], in [9] and in [10] was inactive.
In the case of `Cc1ccc(O)c(C)c1`, the result in assay [1], in [2], in assay [4], in [5], in assay [6] and in [7] was inactive. The outcome in assay [8] and in assay [9] was inactive. Moreover, the concentration at half-maximal activity (AC50) in [3] is 5.94 µM (active); in assay [10], 1.29 µM (active).
In the case of `COS(=O)(=O)OC`, the outcome in assay [1], in assay [2], in [3], in assay [4], in [5] and in [6] was inactive. The outcome in assay [7], in assay [8], in [9] and in assay [10] was inactive.
On to `Clc1ccc(Cl)cc1`, for which the outcome in assay [1], in assay [2], in [3], in assay [4], in assay [5] and in [6] was inactive. Also, the result in assay [7], in assay [8], in assay [9] and in [10] was inactive.
As to `CCCN(CCC)N=O`, the outcome in [1], in assay [2], in [3], in assay [4], in [5] and in assay [6] was inactive. Also, the outcome in assay [7], in [8], in assay [9] and in assay [10] was inactive.
As to `CC1=C2C[C@H]3[C@@H](CC=C4C[C@@H](O)CC[C@@]43C)[C@@H]2CC[C@]12O[C@@H]1C[C@H](C)CN[C@H]1[C@H]2C`, the result in [1], in assay [2], in [3], in assay [4], in assay [5] and in assay [6] was inactive. Besides, the result in assay [7], in assay [8], in assay [9] and in assay [10] was inactive.
Consider `C[C@]12CCC(=O)C=C1CC[C@@H]1[C@@H]2CC[C@]2(C)C(=O)CC[C@@H]12`, for which the result in [1], in assay [2], in assay [3], in assay [4], in [5] and in [6] was inactive. Also, the result in assay [7], in assay [8], in [9] and in assay [10] was inactive.
As for `Cc1cc(-c2ccc(N)c(C)c2)ccc1N`, the outcome in assay [1], in [2], in assay [3], in assay [4], in [5] and in assay [6] was inactive. The outcome in assay [7], in [8], in assay [9] and in assay [10] was inactive.
In the case of `CC(C)C(=O)OCC(C)(C)C(OC(=O)C(C)C)C(C)C` (configuration not stated), the outcome in [1], in [2], in [3], in assay [4], in assay [5] and in assay [6] was inactive. The result in assay [7], in assay [8], in [9] and in [10] was inactive.
For the compound `CCSC(=O)N(CC)C1CCCCC1`, the result in assay [1], in assay [2], in [3], in assay [4], in assay [5] and in [6] was inactive. Besides, the outcome in assay [7], in [8], in assay [9] and in assay [10] was inactive.
With `ClC1=C(Cl)[C@]2(Cl)[C@@H]3[C@@H]4C[C@@H]([C@H]5O[C@@H]45)[C@@H]3[C@@]1(Cl)C2(Cl)Cl`, the result in assay [1], in assay [2], in assay [3], in assay [4], in assay [5] and in assay [6] was inactive. In addition, the result in assay [7], in [8], in assay [9] and in [10] was inactive.
As for `O=C(N[C@H]1CN2CCC1CC2)c1cc2ccoc2cn1`, the outcome in [1], in assay [2], in [3], in assay [4], in assay [5] and in assay [6] was inactive. The result in [7], in assay [8], in assay [9] and in assay [10] was inactive.
